# Measured values from PubChem BioAssay AID431 (Sanford-Burnham Center for Chemical Genomics, 2006).
# Hit rate of the full screen: of about 63,000 compounds, about 1,100 (1.7%) were called active. The entries come from a sample that favours actives as a whole. Entries with a potency or affinity are not part of this list. A number with no mark means an inactive call.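 How the source made its calls: active means compounds whose percent cytotoxicity in the single-dose primary screen, scaled between solvent and toxic-drug controls, exceeds 50; inactive means the rest.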
# Assay: cytotoxicity in KRAS-transformed pancreatic duct cells, primary screen, cell-based, fluorescence, HTS (AID 431);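 further: 0% = DMSO solvent wells and 100% = doxorubicin-treated wells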
# Settings: HPDE-C7K KRASV12 cells, Alamar Blue viability, 48 h; at 10 µM; active compounds read high
row,Compound,cytotoxicity
1,CS(=O)(=O)N1CCc2cc(S(=O)(=O)N3CCN(Cc4ccc5c(c4)OCO5)CC3)ccc21,7.7%
2,COC(=O)c1ccccc1S(=O)(=O)N(Cc1ccco1)Cc1cc2cc(OC)ccc2[nH]c1=O,-1.7%
3,Cc1cc(C)nc(NCCCc2ccccc2)n1,-12.4%
4,Nc1nncn1C(=O)c1cccs1,9.5%
5,CCN1CCN(c2ncc3c(n2)CC(c2cc(OC)c(OC)c(OC)c2)CC3=O)CC1 (stereo not drawn),62.1% (active)
6,Cc1ccc(N2CCN(CC(O)COC3CCCCC3)CC2)cc1 (stereo not drawn),42.6%
7,Cc1cc(C)c(NC(=O)CN2CCN3CCCC3C2)c(C)c1 (stereo not drawn),2.9%
8,N#Cc1nc(COc2ccccc2F)oc1N1CCCCCC1,-5.8%
9,COc1ccc(OC)c(Nc2nc(-c3sc(C)nc3C)cs2)c1,26.2%
10,COc1ccc(Br)cc1C(=O)Nc1cccc(NC(=O)c2ccco2)c1,0.2%
11,CCc1ccc(C2CC(=O)N3CN(c4ccccc4)CSC3=C2C#N)cc1 (stereo not drawn),2.4%
12,c1ccc(Cn2nnnc2C(c2cccs2)N2CCOCC2)cc1 (stereo not drawn),-11.8%
13,CC(C)CC(=O)Nc1ccccc1N1CCCC1,-13.9%
14,Cc1cccc(N2CCN(c3cccc(C)c3)C2c2cccnc2)c1,53.7% (active)
15,O=C(NCc1ccc2c(c1)OCO2)c1nnc(Cc2ccc(Cl)cc2)o1,1.6%
16,CCOC(=O)C1CCCN(CCC(C)c2ccccc2)C1 (stereo not drawn),20.5%
17,CCCCOc1ccccc1NC(=O)Cn1c(-c2nonc2N)nc2ccccc21,42.3%
18,COC(=O)c1c(NC(=O)CSc2nc3c(c(=O)n(C)c(=O)n3C)n2C(C)C)sc(C)c1C,-14%
19,CCOc1ccc2[nH]c(=O)c(CN(Cc3ccco3)C(=O)c3ccc(Br)cc3)cc2c1,21.8%
20,Cc1cccc(N2CCN(C(=O)c3ccc(Cl)c(S(=O)(=O)NCc4ccco4)c3)CC2)c1C,55.9% (active)
21,c1ccc(CNc2c3c(nc4ncnn24)CCCC3)nc1,-2.6%
22,Cc1nc(SCC(=O)O)c2oc3ccccc3c2n1,-10.8%
23,OC(CN1CCN(c2ccccn2)CC1)Cn1c2ccccc2c2ccccc21 (stereo not drawn),53.3% (active)
24,COc1ccc(CCNS(=O)(=O)c2ccc3c(c2)CCN3C(=O)C2CC2)cc1OC,-6.7%

row,Compound,cytotoxicity
1,Cc1cc(C)c2nc(SCC(=O)N3CCCCC3)c(C#N)cc2c1,2.7%
2,CC(=O)N(c1ccc2oc(=O)sc2c1)S(=O)(=O)c1cccs1,14.7%
3,CCOC(=O)C1CCN(Cc2ccccc2C(F)(F)F)CC1,-13.3%
4,CC(=O)Nc1ccc(N(C(=O)c2cnccn2)C(C(=O)NC2CCCCC2)c2ccc(O)cc2)cc1 (stereo not drawn),-16.5%
5,COCCNC(=O)c1cc2cc(Br)cc(OC)c2oc1=O,0.9%
6,OC(CN1CCOCC1)CN(c1ccccc1)c1ccccc1 (stereo not drawn),-10.7%
7,CSc1nnc2n(CCc3ccccc3)c(=O)c3c4c(sc3n12)CCCC4,15.3%
8,O=C(c1ccc(CN2CCc3ccccc3C2)cc1)N1CCCCC1,-21.9%
9,CCOC(=O)c1c(C)noc1CP(=O)(c1ccccc1)c1ccccc1,2.6%
10,CCC(c1nnnn1C1CCCCC1)N(Cc1ccco1)Cc1cc2ccc(OC)cc2[nH]c1=O (stereo not drawn),64.5% (active)
11,O=C(Cc1cccs1)Nc1nc2ccccc2s1,2.2%
12,COc1ccc(-c2nnc(COc3ccc4ccccc4c3)o2)cc1OC,-1.8%
13,COCCCNc1oc(COc2ccc(Cl)cc2Cl)nc1C#N,18.7%
14,Cc1ccc(CNc2oc(-c3cccs3)nc2C#N)cc1,0.3%
15,CC(=O)c1ccc(NC(=O)C2CCCNC2=O)cc1 (stereo not drawn),-14.4%
16,O=C(Nc1ccc(-n2cnnn2)cc1)C1CCC1,-4.6%
17,COCc1[nH]nc2c1C(c1ccc(F)cc1F)C(C#N)=C(N)O2 (stereo not drawn),-13.5%
18,Cc1ccc(S(=O)(=O)N2CCCCC2)cc1C(=O)c1nccn1C,-13.8%
19,Fc1ccc2[nH]c3c(N4CCN(C5CCCCC5)CC4)ncnc3c2c1,23.3%
20,O=C1C(=O)N(CCOCCO)C(c2ccccn2)/C1=C(\O)c1ccccc1 (stereo not drawn),-29.5%
21,CCOc1c(OC)cccc1C1CC(=O)Nc2cc3c(cc21)OCCO3 (stereo not drawn),8.9%
22,Cc1cc(C)cc(NC(=O)Cn2ncn3c(cc4ccccc43)c2=O)c1,-13.3%
23,COc1ccc(Br)cc1C(=O)Nc1ccc(O)cc1,-14.3%
24,O=C(COc1ccccc1)Nc1nnc(-c2ccccc2)o1,-10.7%
